A short description of experiment [1]: CCTE_Harrill_HTTr_Viability_MCF7: CCTE's 6-hour Cell Viability Assessment for the High-Throughput Transcriptomics (HTTr) Platform, in MCF-7 cells cultured in DMEM + 10% fetal bovine serum, Harrill Lab (AID 2284010). In a few lines: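 PI exclusion, high-content imaging; 8-pt dilution series, 6 h exposure; bidirectional fit vs DMSO (neg. ctrl/baseline); gain of signal = loss of membrane integrity.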

Experiment [2] in a line: CCTE_Harrill_HTTr_Apoptosis_MCF7: CCTE's 6-hour Apoptosis Assessment for the High-Throughput Transcriptomics (HTTr) Platform, in MCF-7 cells cultured in DMEM + 10% fetal bovine serum, Harrill Lab (AID 2284011). In a few lines:
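Apoptosis in MCF-7 cells grown in DMEM with 10% fetal bovine serum was scored after a six hour exposure by high content imaging of caspase-3/7 activation (CellEvent Caspase 3/7 Green), with DMSO serving as negative control and baseline.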

The nature of experiment [3]: CCTE_Harrill_HTTr_CellCount_MCF7: CCTE's Cell Proliferation Assessment for the High-Throughput Transcriptomics (HTTr) Platform, Harrill Lab (AID 2284012; active = hit-call score of the fitted dose curve at least 0.9, where 1 is the maximum;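 note: count of Hoechst-stained nuclei per well by high-content imaging in MCF-7 cells; cells exposed to compound for six hours; intended direction is loss of nuclei count meaning fewer cells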). In a few lines: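 Readout: Hoechst nuclear count by high-content imaging. MCF-7, 8-point dilution series, 6 h exposure. Bidirectional fit vs DMSO baseline.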
Experiment [4] in a line: CCTE_Shafer_MEA_acute_burst_number: CCTE's Neural Acute Assay for Single-Electrode Bursts, Shafer Lab (AID 2284013). The gist of the method: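 Percent change in single-electrode burst number per well, from 40-min recordings taken before and after adding compound (0.03-40 uM) to primary rat cortical neurons on MEA plates at DIV 13 or 15, 37 C.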
The nature of experiment [5]: CCTE_Shafer_MEA_acute_burst_duration_mean: CCTE's Neural Acute Assay for Mean Burst Duration, Shafer Lab (AID 2284014).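 Note: hits are decreases in mean burst duration relative to DMSO controls.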 In a few lines: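 Rat cortical cultures, DIV 13/15; 40 min baseline, then 40 min with compound (0.03-40 uM), 37 C. Spikes: 300-5000 Hz band-pass, 8x rms threshold. Read-out: % change in mean single-electrode burst duration, DMSO-referenced, loss direction.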

Experiment [6] is described as follows: CCTE_Shafer_MEA_acute_per_burst_spike_number_mean: CCTE's Neural Acute Assay for Average Number of Spikes Per Burst, Shafer Lab (AID 2284015).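 Note: hits are decreases in mean spikes per burst versus baseline.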 The gist of the method: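 We recorded spontaneous network firing of rat cortical neurons for 40 min before and 40 min during exposure to compound at 0.03-40 uM, at 37 C. Spikes were detected adaptively at 8x rms noise, and the change in average spikes per burst was fitted against DMSO.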

Experiment [7] can be described thus: CCTE_Shafer_MEA_acute_interburst_interval_mean: CCTE's Neural Acute Assay for Mean Interburst Interval, Shafer Lab (AID 2284016).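 Note: percent change of mean interburst interval versus each well's own pre-dose baseline; curves fitted for decrease in interburst interval relative to DMSO.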 The gist of the method:
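MEA recording of spontaneous network bursting in primary rat cortical cultures; mean interburst interval was compared before and after a 40-min compound exposure (0.03-40 uM) and expressed as percent change, relative to DMSO.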

A short description of experiment [8]: CCTE_Shafer_MEA_acute_burst_percentage_mean: CCTE's Neural Acute Assay for Percentage of Spikes in a Burst, Shafer Lab (AID 2284017).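 For AC50: curve fitted for loss of signal so potency reflects decreased burst percentage.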 The gist of the method:
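Compounds were tested at 0.03-40 uM on primary rat cortical neuron networks grown over microelectrodes, with at least three wells per compound. Spontaneous firing was recorded for 40 min before and 40 min after dosing, and the change in burst percentage was computed per well.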

A short description of experiment [9]: CCTE_Shafer_MEA_acute_burst_percentage_std: CCTE's Neural Acute Assay for Standard Deviation of Burst Percentage, Shafer Lab (AID 2284018).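 Note: fitted in the negative direction so actives lower burst percentage SD.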 In a few lines:
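Rat primary cortical neurons on 48-well MEAs, DIV 13 or 15, 37 C. 40-min baseline then 40-min recording with compound (0.03-40 uM); well-level SD of per-electrode burst spike percentage, expressed as percent change from baseline.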

The nature of experiment [10]: CCTE_Shafer_MEA_acute_per_network_burst_spike_number_mean: CCTE's Neural Acute Assay for Average Number of Spikes in a Network Burst, Shafer Lab (AID 2284019).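 For AC50: curve fitted for loss of signal so actives reduce spikes per network burst.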 In a few lines: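 Rat cortical cultures, DIV 13/15; spike threshold 8x rms noise, 300-5000 Hz band-pass, 12.5 kHz sampling; wells need >/= 10 active electrodes. Compound 0.03-40 uM, 40 min, 37 C; % change vs own baseline, DMSO negative control.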

Experiment [11] is described as follows: CCTE_Shafer_MEA_acute_per_network_burst_spike_number_std: CCTE's Neural Acute Assay for Standard Deviation of Number of Spikes in a Network Burst, Shafer Lab (AID 2284020).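 Note: fitted for decrease in spike-number SD versus DMSO so actives lower it.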 In a few lines:
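Rat cortical cultures, DIV 13/15, 37 C; 20-min stabilisation, 40-min baseline, compound 0.03-40 uM, 40-min re-record. Spikes detected at 8x rms noise (300-5000 Hz band-pass). Readout: % change from baseline in per-burst spike-number SD.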

Experiment [12] is described as follows: CCTE_Shafer_MEA_acute_per_network_burst_electrodes_number_mean: CCTE's Neural Acute Assay for Mean Number of Electrodes in a Network Burst, Shafer Lab (AID 2284021).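 Note: curves fitted for decreases only so hits reduce electrodes per burst.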 In a few lines: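 Percent change from baseline in average electrode count per network burst, rat cortical cultures on 48-well MEAs; 40-min recordings each side of exposure, DIV 13 or 15; threshold 8x rms noise; DMSO as negative control.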

Experiment [13] in a line: CCTE_Shafer_MEA_acute_network_burst_percentage: CCTE's Neural Acute Assay for Percentage of Network Bursts, Shafer Lab (AID 2284022).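 Note: curves fitted for loss so actives lower network burst percentage.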 The gist of the method:
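On DIV 13 or 15, at least three wells of rat cortical neurons per compound are dosed at 0.03-40 uM. Spontaneous firing is detected at 8x rms noise for 40 min before and after dosing at 37 C. The percent change in network-burst spike share is reported.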

A short description of experiment [14]: CCTE_Shafer_MEA_acute_cross_correlation_area: CCTE's Neural Acute Assay for Area of Cross Correlation, Shafer Lab (AID 2284024).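 Note: area under pooled inter-electrode spike cross-correlation near zero lag as percent change from own baseline; curves fitted for loss of cross-correlation area so actives lower synchrony.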 The gist of the method:
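Extracellular recordings from cultured rat cortical neurons measure network synchrony as cross-correlation area; each well's post-compound value (0.03-40 uM, 40 min) is compared with its own 40 min baseline to give percent change.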

The nature of experiment [15]: CCTE_Shafer_MEA_acute_synchrony_index: CCTE's Neural Acute Assay for Synchrony, Shafer Lab (AID 2284027).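 Note: network synchrony index of spontaneous spiking in primary rat cortical neurons on MEAs; fitted for loss of signal so actives lower synchrony relative to DMSO.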 The gist of the method: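 Rat cortical cultures, DIV 13/15; spikes detected at 8x rms noise, 300-5000 Hz band-pass. Compound 0.03-40 uM, ≥3 wells; 40-min pre- and post-exposure recordings, 37 C. Readout: % change in synchrony index; loss-of-signal fit vs DMSO.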

Experiment [16] deals with Estrogen receptor (Homo sapiens) (UniProt P03372). Put plainly: CCTE_Deisenroth_AIME_384WELL_LUC_Active: CCTE's 384-well Estrogen Receptor Transactivation Assay with AIME metabolic competence (ERTA luciferase; metabolism positive), Deisenroth Lab (AID 2284030; active = hit-call score of the fitted dose curve at least 0.9, where 1 is the maximum). In a few lines:
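Estrogenic luciferase signal in VM7Luc4E2 cells is measured at 24 hour, after chemicals have been preconditioned 2 hours with PB/BNF-induced rat hepatic S9 in alginate. Gain of signal is fitted relative to 17beta-estradiol, across 0.002 - 200 uM.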

For experiment [17] the target is unchanged. Put plainly: CCTE_Deisenroth_AIME_96WELL_LUC_Active: CCTE's 96-well Estrogen Receptor Transactivation Assay with AIME metabolic competence (ERTA luciferase; metabolism positive), Deisenroth Lab (AID 2284023; active = hit-call score of the fitted dose curve at least 0.9, where 1 is the maximum). The gist of the method: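 Metabolism-positive mode: induced rat hepatic S9 in alginate microspheres conditions test solutions (0.002 - 200 uM, 10 points) for 2 hours. VM7Luc4E2 ER luciferase reporter cells then exposed 24 h; positive-direction fit against 17beta-estradiol, n=4 typical.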

Experiment [18] shares this target. Description: CCTE_Deisenroth_AIME_96WELL_LUC_Inactive: CCTE's 96-well Estrogen Receptor Transactivation Assay without AIME metabolic competence (ERTA luciferase; metabolism negative), Deisenroth Lab (AID 2284025; active = hit-call score of the fitted dose curve at least 0.9, where 1 is the maximum). In a few lines: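 Metabolism-negative arm: chemicals (0.002–200 uM, 10 points) incubated 2 h with alginate-water microspheres, then medium moved onto VM7Luc4E2 cells for 24 h luciferase read-out. Positive direction vs 17beta-estradiol; n≥4 experiments.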

Experiment [19] is described as follows: CCTE_Deisenroth_AIME_96WELL_CTox_Active: Cytotoxicity Assessment (CTOX) in CCTE's 96-well Estrogen Receptor Transactivation Assay with AIME metabolic competence (metabolism positive), Deisenroth Lab (AID 2284028; active = hit-call score of the fitted dose curve at least 0.9, where 1 is the maximum). In a few lines:
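Cytotoxicity in VM7Luc4E2 breast cells after 24 h exposure to medium from a 2 h metabolic pre-incubation with induced rat hepatic S9 in alginate microspheres; fluorescent live-cell protease readout, 10-point series 0.002–200 uM, n=4.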

A short description of experiment [20]: CCTE_Deisenroth_AIME_96WELL_CTox_Inactive: Cytotoxicity Assessment (CTOX) in CCTE's 96-well Estrogen Receptor Transactivation Assay without AIME metabolic competence (metabolism negative), Deisenroth Lab (AID 2284029; active = hit-call score of the fitted dose curve at least 0.9, where 1 is the maximum). The gist of the method: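 Cytotoxicity in VM7Luc4E2 breast cells was scored as loss of fluorescent signal from a live-cell protease substrate 24 h after exposure, using bidirectional curve fitting. Test media came from a 2 h metabolism-negative pre-incubation (alginate-water, no hepatic S9) of compounds at 0.002-200 uM, with at least four replicates.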

Results filed as inconclusive are left out. Activity calls are given as the source filed them. Rule for the calls, unless noted: active = hit-call score of the fitted dose curve at least 0.9, where 1 is the maximum; inactive = score below 0.9.

Sequence of Estrogen receptor (Homo sapiens) (P03372 whole entry, looked up): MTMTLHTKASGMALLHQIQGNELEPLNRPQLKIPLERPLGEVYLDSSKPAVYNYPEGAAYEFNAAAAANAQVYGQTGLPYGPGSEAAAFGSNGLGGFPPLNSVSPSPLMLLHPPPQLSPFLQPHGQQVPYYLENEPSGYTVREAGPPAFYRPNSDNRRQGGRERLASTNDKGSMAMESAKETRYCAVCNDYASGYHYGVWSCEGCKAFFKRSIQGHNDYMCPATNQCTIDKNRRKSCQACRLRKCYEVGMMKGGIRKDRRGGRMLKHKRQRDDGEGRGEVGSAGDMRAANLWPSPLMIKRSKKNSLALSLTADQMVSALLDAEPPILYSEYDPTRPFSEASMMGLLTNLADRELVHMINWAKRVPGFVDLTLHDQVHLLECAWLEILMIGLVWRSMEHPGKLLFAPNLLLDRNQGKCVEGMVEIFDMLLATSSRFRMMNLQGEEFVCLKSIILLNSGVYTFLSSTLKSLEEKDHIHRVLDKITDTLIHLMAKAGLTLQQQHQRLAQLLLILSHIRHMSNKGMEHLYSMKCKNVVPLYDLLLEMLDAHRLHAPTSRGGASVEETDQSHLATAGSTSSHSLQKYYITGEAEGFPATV

`c1cc(-c2ccncc2)ccn1`: the result in experiment [1], in experiment [2], in experiment [3], in experiment [4], in experiment [5] and in experiment [6] was inactive. Further, the outcome in experiment [7], in experiment [8], in experiment [9], in experiment [10], in [11] and in [12] was inactive. Further, the outcome in experiment [13], in experiment [14] and in experiment [15] was inactive.

Take `NS(=O)(=O)c1cc2c(cc1Cl)NCNS2(=O)=O`: the result in experiment [1], in [2], in experiment [3], in [4], in experiment [5] and in [6] was inactive. Further, the compound was classed as inactive in experiment [7], in [8], in experiment [9], in experiment [10], in experiment [11] and in experiment [12]. Further, the compound was called inactive in [13], in experiment [14] and in [15].

In the case of `Cc1ccc(C(C)C)c(O)c1`, the result in experiment [1], in [2], in experiment [3], in experiment [4], in [5] and in experiment [6] was inactive. The result in experiment [7], in experiment [9], in experiment [10], in [11], in experiment [12] and in [13] was inactive. Besides, the outcome in experiment [14], in experiment [15] and in experiment [16] was inactive. In [8], the AC50 is 20 µM (active).

`CNCc1cc(F)ccc1Oc1ccc(Cl)c(Cl)c1`: the outcome in [1], in experiment [2], in experiment [3], in experiment [7], in [8] and in [9] was inactive. The result in experiment [12], in experiment [13], in experiment [14], in experiment [15] and in experiment [16] was inactive. Also, the AC50 was 2.24 µM (active) in [4]; 33.5 µM (active) in experiment [5]; 31.5 µM (active) in experiment [6]; 32.6 µM (active) in [10]; 31.7 µM (active) in experiment [11].

Consider `Nc1ccc(S(=O)(=O)c2ccc(N)cc2)cc1`, for which the result in experiment [1], in experiment [2] and in experiment [3] was inactive.

As for `COc1ccc(C)cc1N`, the outcome in experiment [1], in experiment [2], in experiment [3] and in [16] was inactive.

As for `Nc1ccccc1N`, the outcome in experiment [1], in experiment [2], in [3], in experiment [4], in experiment [5] and in experiment [6] was inactive. For the same compound, the compound was classed as inactive in experiment [7], in experiment [8], in experiment [9], in experiment [10], in experiment [11] and in experiment [12]. The call in [13], in experiment [14] and in experiment [15] was inactive.

With `O=C(OCCCCCOC(=O)c1ccccc1)c1ccccc1`, the result in [1], in experiment [2] and in experiment [3] was inactive.

`CC(C)c1ccc(C(=O)N=C(N)N)cc1S(C)(=O)=O`: the outcome in [1], in experiment [2] and in [3] was inactive.

Take `COc1cc(/C=C/C(=O)CC(=O)/C=C/c2ccc(O)c(OC)c2)ccc1O`: the outcome in [1], in experiment [2], in experiment [3], in experiment [17] and in experiment [18] was inactive. The AC50 in experiment [19] is 63 µM (active); in [20], 93.8 µM (active).

`Cc1ccc(C)c(O)c1C`: the result in [1], in experiment [2], in experiment [3], in [4], in experiment [5] and in experiment [6] was inactive. The result in [7], in [10], in experiment [11], in experiment [12], in experiment [13] and in experiment [14] was inactive. Moreover, the outcome in [16] was inactive. The AC50 in experiment [8] is 32.4 µM (active); in [9] it was 29.3 µM (active); in experiment [15] it was 31.6 µM (active).

For `CNC(=O)[C@H]1O[C@@H](n2cnc3c(NCc4cc(Cl)ccc4OCc4cc(C)no4)ncnc32)[C@H](O)[C@@H]1N`, the result in [1], in [2], in [3] and in [16] was inactive.

For `C=CCOC(=O)c1ccccc1C(=O)OCC=C`, the result in experiment [1], in [2], in [3], in [4], in experiment [5] and in experiment [6] was inactive. Moreover, the result in experiment [7], in experiment [10], in experiment [11], in experiment [12], in experiment [13] and in experiment [14] was inactive. Besides, the result in [15] was inactive. Further, the AC50 in experiment [8] and in [9] was 20 µM (active) each time.
